An excerpt weighted towards active compounds, which were near 12% of everything screened.
USP17 inh: human USP17-like deubiquitinase inhibition; purified USP17, Ub-rhodamine cleavage fluorescence, 3 h; inhibition, % at 50 µM; 47,000 tested, 6.5% active; A8MUK1
USP28 inh: human USP28 deubiquitinase inhibition. purified USP28, Ub-rhodamine cleavage fluorescence, 30 min. inhibition, % at 25 µM. 47,000 tested, 3% active. AID 1645857
USP30 block: human USP30 deubiquitinase inhibition. purified USP30, Ub-rhodamine cleavage fluorescence. inhibition, % at 25 µM. 47,000 tested, 5.3% active. AID 1645860
OTUD3 block: human OTUD3 deubiquitinase inhibition. inhibition, % at 25 µM. purified OTUD3, Ub-rhodamine fluorescence, 2 h. 47,000 tested, 0.7% active. Q5T2D3
* = called active by the depositor; x = not tested or not shown. Rule as the data show it: active = inhibition above about 30%; inactive = the rest.

SMILES | USP17 inh | USP28 inh | USP30 block | OTUD3 block
COc1ccc(/C=C/c2nc(-c3ccc4oc(C)nc4c3)no2)cc1 | x | 13 | 6 | 11
Cn1c(=O)c(C(CO)CCO)nc2c(OCc3ccccc3)nc(N)nc21 (stereo not drawn) | 6 | -5 | -6 | 4
O=C1OCC2=C1C(c1ccsc1)CC(=O)N2c1cccc(Br)c1 (stereo not drawn) | 9 | 2 | 8 | 8
COc1ccc(CNC(=O)C2CCCN(S(=O)(=O)Cc3ccccc3Cl)C2)cc1 (stereo not drawn) | 2 | -13 | 14 | -1
O=C(OCc1c(F)cccc1Cl)c1c2c(nc3ccccc13)CCC2 | 44* | 34* | 25 | 25
COc1ccc(CNC(=O)CNc2cc(C)nc3nc(-c4cccnc4)nn23)cc1 | 5 | -10 | 31* | 21
Cc1nc(-c2ccc(C(=O)NCc3ccc(F)cc3)cc2)cs1 | 52* | 10 | 11 | 2
O=C(NCCCN1CCOCC1)c1ccc2c(c1)N(Cc1ccc(Cl)cc1)C(=O)c1ccccc1S2 | -22 | -7 | -12 | -10
Cc1cc(C)nc(C2CCCN2S(=O)(=O)N2CCOCC2)n1 (stereo not drawn) | -3 | -9 | -10 | -3
C=C1CCC[C@]2(C)C[C@H]3OC(=O)[C@H](CNCCc4ccccc4OC)C3CC12 (stereo partly drawn) | 7 | 11 | 47* | 18
COc1ccccc1-c1nc(C#N)c(N2CCN(C(=O)c3ccccc3)CC2)o1 | 24 | 15 | 47* | 6
COc1ccccc1N1CCN(C(=O)/C=C/c2ccc(OCc3ccc(Cl)cc3Cl)cc2)CC1 | 6 | 5 | 31* | 4
COc1ccc(CCNc2ncnc3c2c(-c2ccccc2)cn3-c2cccc(C(F)(F)F)c2)cc1OC | -43 | -21 | -65 | -17
COc1ccc(C(CNC(=O)Cn2cnc3ccccc3c2=O)N(C)C)cc1 (stereo not drawn) | 16 | 12 | 14 | 6
CC(C)c1cc(N2CCCCC2)n2nc(-c3cccnc3)nc2n1 | -5 | x | x | -2
COc1ccc(NC(=O)Cn2cc(C(=O)c3ccc(F)cc3)c(=O)c3cc(C)ccc32)cc1 | 75* | 14 | 32* | 6
Fc1ccc(-c2nnc(Cc3nc(-c4cccc(F)c4)no3)o2)cc1 | 10 | 20 | -14 | 4
CCCn1cnc2nc(CSc3ccccc3NC(=O)c3ccc(C)cc3)cc(=O)n21 | 0 | -2 | -6 | -7
COc1ccc(-c2cc(C(=O)Nc3ccccc3F)on2)cc1 | 42* | 2 | 0 | 0
CCc1cccc(CC)c1NC(=O)CN1c2ccc(F)cc2-c2ccccc2S1(=O)=O | 19 | 11 | 17 | 18
Cc1ccc(S(=O)(=O)Cc2noc(CCC(=O)Nc3c(C)cccc3C)n2)cc1 | 6 | 10 | 2 | 9
COc1ccc(S(=O)(=O)N(Cc2ccco2)Cc2cc3ccccc3[nH]c2=O)cc1 | 11 | 28 | 42* | -7
O=c1ccc(-c2noc(-c3n[nH]c4ccccc34)n2)c[nH]1 | -27 | -77 | -194 | -51
Cc1ccc2nc(N3CCc4ccccc4C3)c3nncn3c2c1 | 59* | 34* | 27 | 21
COc1ccccc1-c1cc(NC(C)=O)c2ncc(-c3ccc(S(C)(=O)=O)cc3)n2c1 | 39* | -7 | -42 | -16
SMILES | USP17 inh | USP28 inh | USP30 block | OTUD3 block
O=C(C[C@@H]1CCN2C[C@@H]1CCCOc1ccccc1CN(C(=O)c1cccnc1)CC2=O)N1CCOCC1 | 78* | 86* | 92* | 7
Cc1ccc(C(=O)NCCc2nc3cccnc3n2C)c(C)c1 | 3 | -6 | -2 | -2
Cc1ccc(NC(=O)CC2C(=O)N(Cc3ccccc3)c3nc4ccccc4n32)cc1 (stereo not drawn) | 32* | 0 | 2 | -9
Fc1cccc(-c2nccnc2C2CCCN(Cc3ccccn3)C2)c1 (stereo not drawn) | -9 | -10 | -14 | -4
Cc1ccc(NC(=O)Cn2c(=O)n(CC(=O)NCc3ccco3)c(=O)c3ccccc32)cc1C | 63* | 44* | 45* | 41*
Cc1nc(-c2cccc(NC(=O)c3cccc(F)c3)c2)cs1 | -8 | 12 | -13 | -9
CC(O)/C=C/C1OC(=O)CC1Nc1ccc(CO)cc1 (stereo not drawn) | 44* | 2 | 0 | 0
N#Cc1c2n(c(=O)n(Cc3cccc(F)c3)c1=O)CCC2 | -24 | -29 | -94 | -32
O=C(CCSCc1cccc(F)c1)NCCc1ccc(Cl)cc1 | 14 | 15 | 37* | 11
COc1ccc(CC(=O)Nc2cc(N3CCCS3(=O)=O)ccc2C)cc1 | 20 | 12 | 25 | 0
COc1ccc(-c2cc(C(F)F)n3ncc(C(=O)Nc4ccc5c(c4)OCCO5)c3n2)cc1 | 11 | 5 | 56* | 2
